Assay outcomes (PubChem)
In the library only some 1.4% were active in any assay of this set; here they are far more common.
uPA generation – blocks generation of uPA at the cell surface. cell surface uPA generation assay, qHTS. Potency, µM (titrated, usually from 38.3 µM), for the others: at the highest dose activity change, negative = inhibition, most hits filed as inhibitors. 330,000 tested, 0.31% active. AID 540303; active means well fitted inhibition curve with a large enough effect; inconclusive means small, poorly fitted or top-dose-only effect; inactive means no such curve, though single readings can be large or run the other way; tested in mouse RAW 264.7 cells; further: potency means the concentration at half of the fitted maximal effect; on the % scale 0 is the no-effect control and ±100 the full control effect; nearly all actives have a fitted effect of over 55% in size
TCR act – activates T cell receptor signaling; primary human leukocytes, anti-CD3, IL-2 HTRF, 48 h; Potency, µM (doses to about 9.22 µM), without a hit: top-dose activation of IL-2 secretion, most hits filed as activators; 330,000 tested, under 10 active; further: % of control where 0% means no effect
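48 hr co-incubation of compounds, a-CD3 beads and primary human leukocytes; IL-2 quantified homogeneously by HTRF with anti-IL-2 K and d2 conjugates.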
IL2 activator – activators of IL-2. IL-2 activation reporter assay, cell-based qHTS; stimulated with anti-CD3/CD4/CD28 beads; in transgenic mouse T cells. activation, % (series mostly up to about 46 µM). 360,000 tested, 0.065% active; in the data active means activation above about 50%; inconclusive means mostly about 30% to 49%; further: 0% is about no effect
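Readout is EGFP and DsRed signal by fluorescent plate cytometry after 18 h at 37 degrees C. Transgenic mouse T cells (750/well) received compound for 60 min before bead stimulation (anti-CD3, anti-CD4, anti-CD28); memory T cells served as non-tolerant control.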
BRCA1 expr up – BRCA1 expression activation; Potency, µM (series often up to 46.1 µM), for the others: at the top dose activation, usual class: activators; AID 624202; MCF7-BRCA1-FFLuc reporter, luminescence, 48 h; response scale: scaled: vehicle 0%, 10 µM genistein 100%; 380,000 tested, 1.1% active; further: potency means the concentration at half of the fitted maximal effect; nearly all actives have a fitted effect of over 80% in size
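MCF7 cells carrying a BRCA1-firefly luciferase reporter (2000 cells/well, phenol-red free MEM) were attached for 2 h at 37 °C, then given compounds for 48 h. Luminescence was read 15 min after luciferase reagent; activity normalized to genistein (10 microM) and DMSO.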
p53 reactivator – restores transcriptional activity of mutant p53; 320,000 tested, 0.063% active; AID 504706; Potency, µM (top dose mostly 92.2 µM), inactives show at the top dose activity change, positive = activation, hits mostly activators; H1299 p53-A138V BP100-luciferase reporter, luminescence, 24 h; further: potency means the concentration at half of the fitted maximal effect; % of control where 0% means no effect; nearly all actives have a fitted effect of over 45% in size
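p53-null H1299 cells stably carrying temperature-sensitive p53-A138V and a BP100-luciferase reporter were pinned with compounds (4-point, 1:5 series) and held 24 hrs at 37 deg C. Luminescence was read 10 min after detection reagent.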
* = called active by the depositor; ? = inconclusive; nt = no result given; [ ] = another dose, or the depositor's remark. Unless noted, the call rests on the fitted dose curve; in most records, active means well fitted curve in the direction sought with a large enough effect; inconclusive means small, poorly fitted or top-dose-only effect, or another doubt; inactive means no such curve, though single readings can be large; an effect the other way counts as inactive or inconclusive.

SMILES	uPA generation	TCR act	IL2 activator	BRCA1 expr up	p53 reactivator
Cc1ccccc1NC(=O)CSc1nc2ccccc2o1	nt	7%	-2	13µM*	24%
CCOc1ccc(NC(=O)c2c(NC(=O)Cc3ccccc3)sc3c2CCCC3)cc1	nt	nt	nt	-4%	nt
Nc1cc(N)nc(SCCOc2ccccc2)n1	-6%	-4%	0	13µM*	?
COc1ccccc1Nc1nc(-c2sc(NC(=O)C(C)(C)C)nc2C)cs1	5.6µM*	1%	1	-54%	17%
CCC(=O)Nc1ccccc1C(=O)OCC(=O)c1ccc2ccccc2c1	-4%	0%	-2	-16%	13%
CN=C1N[C@H](c2ccccc2)N(c2ccccc2)S1	nt	nt	nt	19%	nt
Cn1nccc1C(=O)Nc1ccc2c(c1)OCO2	-5%	-4%	-4	13µM*	20%
CCC(CO)Nc1ccn2nc(-c3ccccc3)cc2n1 (centres undefined)	nt	nt	1	3.5µM*	nt
CCC1CCCCN1C(=O)CSc1nnc(-c2ccc(Cl)s2)o1 (centres undefined)	0%	-3%	0	69%	29%
C(=N\Nc1nc2ccccc2[nH]1)/c1cccs1	-1%	0%	3	10µM*	?
COc1ccc(NCc2nc3ccccc3n2C)cc1	?	nt	0	4µM*	nt
CC1(c2nnc(-c3cccc(Cl)c3)o2)CC(c2ccc(F)cc2)=NO1 (centres undefined)	?	-1%	0	11µM*	nt
CCOC(=O)COc1ccc(C)cc1C(=O)c1ccn2nc(-c3ccc(Cl)cc3)cc2n1	nt	nt	nt	3%	nt
COc1ccccc1N1C(=O)S/C(=C\c2ccc(C)s2)C1=O	6%	nt	88*	70%	?
COc1cc2c(C(=O)N(C)c3cccc(C(F)(F)F)c3)cn(CC(C)C)c(=O)c2cc1OC	nt	nt	nt	-20%	nt
COc1cc(OC)cc(C(=O)NCC(=O)N2CC=C(c3ccccc3)CC2)c1	4.5µM*	12%	-4	-72%	-3%
O=C(CSc1nc2ccccc2o1)Nc1ccc(N2CCOCC2)cc1	-26%	nt	-1	?	6%
O=c1[nH]c(COc2ccc(Br)cc2Cl)nc2ccccc12	-8%	-1%	-4	4µM*	22%
CCc1cccc(NC(=O)C2CCN(C(=O)c3cnn(-c4ccccc4)c3-n3cccc3)CC2)c1	nt	nt	nt	-28%	nt
CN(C)c1ccc(N=Nc2cccc(F)c2)cc1	-1%	0%	-4	1.6µM*	?
O=C(Nc1ccc(OC(F)(F)F)cc1)Nc1cccc([N+](=O)[O-])c1	-9%	0%[46.1 µM]	-1	-58%	35µM*
CSc1nc2c(cnn2-c2ccccc2)c(=O)n1N	-12%	2%	0	?	4%
Cc1cccc(COc2ccc(/C=N/NC(=O)c3nnn(-c4nonc4N)c3CN3CCCCC3)cc2)c1	7%	-25%	0	57%	21%
CCn1c2ccccc2c2cc(NC(=O)N3CCCCC3)ccc21	nt	nt	-4	8.9µM*	nt
Cc1ccc(-c2cc(C(=O)N/N=C/c3cccnc3)c3ccccc3n2)cc1C	10µM*	10%	0	-39%	nt
SMILES	uPA generation	TCR act	IL2 activator	BRCA1 expr up	p53 reactivator
Cc1c(C(=O)N(Cc2ccco2)Cc2ccccc2Cl)oc2ccc(F)cc12	nt	nt	nt	-21%	nt
CCC(=O)Nc1ccccc1C(=O)OCC(=O)c1ccccc1	0%	-1%	0	2µM*	9%
NC(=O)C1CCN(c2nc(-c3ccc4ccccc4c3)cs2)CC1	6%	1%	0	13µM*	7%
CC(=O)N1CCc2c(sc3c2c(=O)n(-c2ccccc2C)c(=O)n3CC(=O)Nc2ccccc2)C1	nt	nt	nt	0%	nt
O=C(N=Nc1c(O)[nH]c2ccccc12)Nc1ccccc1	4%	7%	0	?	nt
CCOC(=O)C1CCN(C(=O)Cn2nc(CC)n3c(cc4occc43)c2=O)CC1	nt	nt	nt	0%	nt
COc1ccc(C(=S)N2CCC(C(N)=O)CC2)cc1Br	0%	-2%	0	12%	2%
CCOc1ccc(N(CC(=O)Nc2ccccc2)S(C)(=O)=O)cc1	-1%	-1%	0	49%	1%
Clc1ccc(-c2cn3cc(Br)ccc3n2)cc1Cl	-6%	-12%[46.1 µM]	-2	-63%	71%
COc1ccc(/C(N)=N/OC(=O)C2CCCCC2)cc1	8%	5%	-4	?	?
COc1ccc(-c2csc(NC(=O)CSc3nc(C)cs3)n2)cc1	-2%	1%	0	13µM*	nt
CCCc1cc(=O)n2[nH]c(-c3ccc(Cl)cc3)cc2n1	-11%	nt	0	7.1µM*	nt
CC(C)(CNC(=O)c1ccc(-c2ccccc2Cl)o1)N1CCOCC1	-9%	7%	1	10µM*	18%
COc1ccc(NC(=O)c2sccc2C)c([N+](=O)[O-])c1	-3%	2%	0	11µM*	8%
CCCCCCCCN(CCCCCCCC)c1ccc(/C=C/c2ccnc3ccccc23)cc1	nt	nt	nt	-2%	nt
COc1ccc(-c2sc(N)nc2-c2ccccc2)cc1	nt	nt	nt	3%	nt
CC(C)NC(=O)c1ccc(Cn2c(SCC(N)=O)nc3ccccc3c2=O)cc1	nt	nt	nt	2%	nt
Cc1nc2c(c(C)c1CCC(=O)Nc1ccc(F)cc1)c(=O)n(C)c(=O)n2C	nt	nt	nt	4%	nt
O=C(Nc1ccc2c(c1)OCO2)c1cccc(F)c1	-2%	-7%	-1	11µM*	nt
Cc1ccc(-n2c(C)cc(/C=C3\SC(=O)NC3=O)c2C)cc1	?	-1%	0	?	?
Cc1ccc(NC(=O)c2ccc(NC(=O)C3CCCC3)cc2)c(C)c1	nt	nt	nt	28%	nt
CN1CCN(/N=C/c2ccc(Br)cc2)CC1	0%	7%	-1	5.6µM*	10%
O=C(NCCc1c[nH]c2ccccc12)c1ccc2c(c1)OCO2	-5%	1%	0	?	?
COc1ccc(C(=O)COC(=O)c2cccs2)cc1	-6%	1%	0	13µM*	?
Cn1c(C(=O)NCc2ccccn2)cc2c(=O)n3ccccc3nc21	-14%	10%[46.1 µM]	0	5µM*	?
O=C(NCCCc1ccccc1)c1ccc(F)cc1	-3%	nt	1	7.1µM*	14%
Cn1cc(Cl)c(C(=O)Nc2nc3ccccc3s2)n1	?	-23%	-2	47%	?
COc1ccc(-c2n[nH]c3c2C(c2ccc(Cl)cc2Cl)NC3=O)cc1 (centres undefined)	nt	nt	nt	-53%	nt
